From PubChem BioAssay AID493026 (Johns Hopkins Ion Channel Center, 2011) come the findings set out here.

Molecules are shown by their SMILES. Out of some 1,000 compounds screened, about 150 (15%) were called active. This is one part of a sample in which actives are shown more often than they occur.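 The calls were made as follows: active = activity change at least 3 SD of negative controls below their mean in both duplicate wells; inactive = the rest.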

In the experiment the target is Potassium voltage-gated channel subfamily KQT member 1 (Homo sapiens) (UniProt P51787). In words: human KCNQ1 channel inhibition, counter-screen for KCNQ2 inhibitor project, cell-based, FluxOR thallium flux (AID 493026).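 Also: CHO cells stably transfected with KCNQ1 and depolarized by potassium stimulus.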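 As to activity change, negative = inhibition: peak minus minimum fluorescence over baseline after thallium addition; 0% = vehicle negative control and -100% = blank without thallium stimulus.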 The settings on record: KCNQ1-expressing cells, FluxOR thallium flux fluorescence, at 10 µM; stronger effect = lower value. (In general: A counterscreen serves to expose hits that act by an unwanted route or on another target.)
Sequence of Potassium voltage-gated channel subfamily KQT member 1 (Homo sapiens) (P51787 whole entry, looked up): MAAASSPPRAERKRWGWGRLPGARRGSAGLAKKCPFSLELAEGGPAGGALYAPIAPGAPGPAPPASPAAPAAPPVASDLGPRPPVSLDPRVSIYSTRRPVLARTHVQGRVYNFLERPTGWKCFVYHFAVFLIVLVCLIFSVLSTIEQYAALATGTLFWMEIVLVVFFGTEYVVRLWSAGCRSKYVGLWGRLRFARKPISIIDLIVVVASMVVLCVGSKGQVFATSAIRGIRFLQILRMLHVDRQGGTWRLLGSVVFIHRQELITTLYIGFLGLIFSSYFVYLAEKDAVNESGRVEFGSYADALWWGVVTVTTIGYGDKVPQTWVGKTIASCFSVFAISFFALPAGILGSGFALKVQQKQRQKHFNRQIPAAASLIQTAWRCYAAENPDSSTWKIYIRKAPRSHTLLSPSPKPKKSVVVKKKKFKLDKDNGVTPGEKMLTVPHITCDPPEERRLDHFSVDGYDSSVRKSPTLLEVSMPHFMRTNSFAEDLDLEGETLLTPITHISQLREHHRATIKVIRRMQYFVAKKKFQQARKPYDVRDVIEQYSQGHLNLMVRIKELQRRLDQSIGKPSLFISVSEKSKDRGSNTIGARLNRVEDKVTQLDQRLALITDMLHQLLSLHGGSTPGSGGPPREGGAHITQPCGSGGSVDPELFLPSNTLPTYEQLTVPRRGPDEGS
For `CCOC(=O)N1CCC(N(CCOC)C(=O)Nc2ccc(C)c(C)c2)CC1`, the activity change, negative = inhibition is -30.5% (active).
For `Cc1ccc(C(C)C)cc1OCC(=O)Nc1ccccc1N1CCCC1` the value was “inactive”.
For `CC(C)C(NC(=O)OCc1ccccc1)C(=O)OCC(=O)N1C(C)CCCC1C` (stereo unspecified) the value was “inactive”; for `CCc1ccc2ncc(C(=O)c3ccccc3)c(N3CCOCC3)c2c1`, “inactive”.
For `C=CS(=O)c1sc(Cl)c(N2CCOCC2)c1[N+](=O)[O-]` (stereo unspecified), the activity change, negative = inhibition was -35% (active).
The same measure for `O=C(Nc1ccc(Cl)c(Cl)c1)N1CC=C(c2ccccc2)CC1`: “inactive”; for `COc1ccc(Cl)cc1NC(=O)CN(C)Cc1ccc(OC)c(OC)c1`: “inactive”.
For `CC(C)[C@H](NC(=O)OCc1ccccc1)C(=O)OCc1ccccc1` the value was “inactive”.
The same measure for `CCc1ccc(-c2nn(-c3ccccc3)cc2CSC(=N)N)cc1`: -39.5% (active).
Regarding `CC(NC(=S)NNS(=O)(=O)c1ccc(C(C)(C)C)cc1)c1ccccc1` (stereo unspecified), the activity change, negative = inhibition entry was “inactive”.
As to `CSCc1cc(N(C)C)nc(SCc2ccc(Cl)cc2Cl)n1`, the activity change, negative = inhibition entry is “inactive”.
As for `O=C(Nc1ccccc1Cl)/C(Cl)=C(\Cl)S(=O)c1ccccc1` (stereo unspecified), the activity change, negative = inhibition result is “inactive”.
On to `O=C(OCC(=O)N(CCc1ccccc1)Cc1ccccc1)c1ccccc1[N+](=O)[O-]`, for which the activity change, negative = inhibition entry is “inactive”.
For `Cc1nc2ccccc2c(-c2ccccc2)c1C(=O)c1ccccc1` the value was “inactive”; for `Cc1ccccc1N1CCN(CC(=O)NCc2ccc(Cl)cc2)CC1`, “inactive”.
The same measure for `COc1cccc(COc2ccc(N(C)S(=O)(=O)c3ccccc3)cc2)c1`: “inactive”; for `CN(Cc1ccccc1F)C(=O)C(Cc1ccccc1)NC(=O)c1ccccc1` (stereo unspecified): “inactive”; for `CCOC(=O)C(C)Sc1nc2ccccc2c(=O)n1CC1CCCCC1` (stereo unspecified): -33.5% (active).
In the case of `Cc1cccc(C(=O)OC(C)C(=O)NC2CCCc3ccccc32)c1O` (stereo unspecified), the activity change, negative = inhibition result is “inactive”.
`Cc1ccc(C(=O)c2c(NC(=O)c3ccccc3)sc(C)c2C)cc1`: the activity change, negative = inhibition result is “inactive”.
For `COc1ccc(CN(C)C(C)C(=O)NC2CCCc3ccccc32)cc1` (stereo unspecified) the value was “inactive”.
For `CCc1ccccc1NC(=O)/C(=C/c1ccccc1)c1ccccc1` the value was -27% (active).
For `Cc1ccc(C2=Nc3c(ccc4ccccc34)C(c3ccncc3)=NN2)cc1` the value was “inactive”.
Take `COC(=O)C1=C(C)N(C(C)c2ccccc2)C(=O)/C1=C\c1ccco1` (stereo unspecified): the activity change, negative = inhibition result is “inactive”.
For `Fc1ccc2[nH]c3c(N4CCSCC4)ncnc3c2c1` the value was “inactive”; for `C=CCn1c(SCC(=O)/C(C#N)=C(\C)N)nc2sc(C)c(C)c2c1=O`, “inactive”; for `CC(C)N(C(=O)CSc1nc(COc2ccccc2)nc2ccccc12)C(C)C`, -44% (active).
The same measure for `Cc1ccccc1C(=O)Nc1ccccc1Sc1ccccc1`: “inactive”.
Regarding `Cc1ccc(N2C(=O)C3C(c4ccccc4)(C2=O)C3(c2ccccc2)c2ccccc2)cc1` (stereo unspecified), the activity change, negative = inhibition result was “inactive”.
The same measure for `CC(C(=O)NCC1CCCCC1)N(C)Cc1cccc(Cl)c1` (stereo unspecified): -42.5% (active); for `CCc1ccc(-c2cc(C(=O)NCc3ccco3)c3ccccc3n2)s1`: “inactive”.
